# According to PubChem BioAssay (NCI):
# “And” between values parts separate entries of the source, which are not always exact repeats. Identical values can stand only once. The panel holds about 83,000 compounds, 20% with a hit somewhere; the sample as a whole holds those more often.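 Testing used 96-well plates and a 48-hour single-concentration exposure. Example: -40 means 40% of the starting cells died.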 The source made the active and inactive calls. The calls were made as follows: active = growth percent below 10; inactive = the rest.
# Test system: UACC-62 melanoma
# Assay: NCI-60 one-dose screen, 48 h (100 = growth as untreated, 0 = no growth, -100 = all killed)
# Conditions: 10 µM unless noted
row,Structure (SMILES),growth
1,CCc1ccccc1-c1nc(CN[C@@H]2C[C@@H]3C[C@H]([C@H]2C)C3(C)C)c(C)o1,-88.3% (active)
2,Cc1ccccc1Nc1nnc(-c2c[nH]c3ccccc23)o1,28.4% (inactive)
3,Cc1ccc(/C=C/C(=O)c2ccc(S(=O)(=O)NCCNc3nc(N(C)C)nc(N4CCOCC4)n3)cc2)cc1,72.6% (inactive)
4,COC(=O)c1c(C(=O)OC)c2ccc3c4ccccc4ccc3n2c1C(=O)C(C)Br (configuration not stated),33.5% (inactive)
5,COc1cc(CNC(=O)C[C@H](C)CCC=C(C)C)ccc1OCc1cn(-c2ccc(Cl)cc2Cl)nn1,65.6% (inactive)
6,Cc1cc(C(NC(=O)C2CC3(CC(Nc4cccc5c4C(=O)N(C4CCC(=O)NC4=O)C5=O)C3)C2)c2ccc3c(c2)OC(F)(F)O3)c(O)c2ncccc12 (configuration not stated),-41% (active)
7,O=C(CSc1nnc(-c2ccc(-c3nc4ccc(Cl)cc4[nH]3)cc2)o1)Nc1ccc(Br)cc1,-53.4% (active)
8,COc1ccc(-c2nc3ccccc3n2CC(=O)N=Nc2c(O)[nH]c3ccc(OC)cc23)cc1,81.6% (inactive)
9,Nc1cccc(-n2c(COc3ccc(I)cc3)nc3ccccc32)c1,57.6% (inactive) and 92.2% (inactive)
10,COC(=O)c1cc(C(=O)C(Br)Br)n2c1ccc1c3ccccc3ccc12,51.8% (inactive)
11,O=C(NN1C(=O)/C(=C/C=C/c2ccc([N+](=O)[O-])o2)SC1=S)c1ccc([N+](=O)[O-])cc1,-99.6% (active)
12,Cc1ccc2nc(NC(=O)Nc3cccc(Cl)c3)sc2c1,91.2% (inactive)
